Six compounds from PubChem BioAssay (NCATS) can be followed below.

The subject of test [1] is NIH3T3. The experiment in a line: Cytotoxic Profiling of Annotated Libraries Using Quantitative High-Throughput Screening (AID 1296008). Further: nearly all actives have a fitted effect of over 60% in size. Further: potency means the concentration at half of the fitted maximal effect. To be noted: Five cell lines viability, CellTiter-Glo ATP luminescence, 48-72 h; max response: active compounds read low. Summed up:
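Compounds were pin-transferred onto cells and incubated 48 or 72 hr at 37 degree Celsius, 95% humidity. CellTiter-Glo was added, plates sat 10 min at room temperature, then ATP-coupled luminescence was imaged as the viability read-out.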
In general terms: ATP-based viability assays read luminescence as a measure of living cells.

For test [2], the system named is MCC-13. The experiment in a line: qHTS assay to identify novel small-molecules to repurpose for Merkel cell carcinoma treatment (AID 1296009). Further: nearly all actives have a fitted effect of over 60% in size. To be noted: MCC and control cell lines, CellTiter-Glo viability, 72 h; series mostly up to 46 µM. The procedure, abridged: (§1)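 qHTS format: cells treated with library compounds in DMSO across 8 (NPC) or 11 (MIPE) concentrations. Readout after 72 hr at 37 degree celsius was CellTiter-Glo luminescence.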
Background: In qHTS, concentration-response curves come from the screen itself.

In test [3] the test system is MCC-26. Described as above. To be noted: MCC and control cell lines, CellTiter-Glo viability, 72 h; series mostly up to 46 µM. The procedure, abridged:
as §1

Test [4] deals with MKL-1. The description is as above. The note with it: MCC and control cell lines, CellTiter-Glo viability, 72 h; series mostly up to 46 µM. The procedure, abridged: as §1
Test [5] relates to MKL-2. The test is described as above. To be noted: MCC and control cell lines, CellTiter-Glo viability, 72 h; series mostly up to 46 µM. The procedure, abridged:
as §1

Test [6] has as its system C33A. The test can be described thus: Primary qHTS to identify gynecologic anti-cancer compounds using libraries of approved drugs and bioactive compounds (AID 1345084). Further: nearly all actives have a fitted effect of over 55% in size. Further: potency means the concentration at half of the fitted maximal effect. The note with it: Gynecologic cancer cell panel viability, ATPlite luminescence, 48 h; series mostly up to 57.5 µM. Summed up:
(§2)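 Cells, 1,000 per well, were allowed to settle for 16 h at 37 C before compound addition. Five concentrations were tested for 48 h, and viability was read by ATPlite luminescence after 15 min at room temperature.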

The test system of test [7] is Es-2. The test is described as above. To be noted: Gynecologic cancer cell panel viability, ATPlite luminescence, 48 h; series mostly up to 57.5 µM. Summed up: as §2
For test [8], the system named is HeLa. The test is described as above. To be noted: Gynecologic cancer cell panel viability, ATPlite luminescence, 48 h; series mostly up to 57.5 µM. The procedure, abridged:
as §2

The subject of test [9] is JEG-3. The description is as above. To be noted: Gynecologic cancer cell panel viability, ATPlite luminescence, 48 h; series mostly up to 57.5 µM. Summed up:
as §2

Test [10] has as its system OV90. The test is described as above. The note with it: Gynecologic cancer cell panel viability, ATPlite luminescence, 48 h; series mostly up to 57.5 µM. Summed up:
as §2

Test [11] deals with PA-1. The description is as above. The note with it: Gynecologic cancer cell panel viability, ATPlite luminescence, 48 h; series mostly up to 57.5 µM. Summed up:
as §2

Test [12] has as its system SKOV3. Described as above. The note with it: Gynecologic cancer cell panel viability, ATPlite luminescence, 48 h; series mostly up to 57.5 µM. Summed up: as §2
Test [13] concerns HACAT. The test can be described thus: qHTS assay to identify novel small-molecules to repurpose for Merkel cell carcinoma treatment (AID 1296009). Further: nearly all actives have a fitted effect of over 60% in size. To be noted: MCC and control cell lines, CellTiter-Glo viability, 72 h. Summed up:
as §1

The test system of test [14] is NIH3T3. The description is as above. To be noted: MCC and control cell lines, CellTiter-Glo viability, 72 h. Summed up:
as §1

Test [15] deals with UISO. Described as above. To be noted: MCC and control cell lines, CellTiter-Glo viability, 72 h; series mostly up to 46 µM. Summed up:
as §1

The test system of test [16] is WaGa. The description is as above. To be noted: MCC and control cell lines, CellTiter-Glo viability, 72 h; series mostly up to 46 µM. The procedure, abridged:
as §1

Test [17] deals with CASKI. The test can be described thus: Primary qHTS to identify gynecologic anti-cancer compounds using libraries of approved drugs and bioactive compounds (AID 1345084). Further: nearly all actives have a fitted effect of over 55% in size. Further: potency means the concentration at half of the fitted maximal effect. The note with it: Gynecologic cancer cell panel viability, ATPlite luminescence, 48 h; series mostly up to 57.5 µM. Summed up:
as §2

Test [18] has as its system Hek293T. The description is as above. To be noted: Gynecologic cancer cell panel viability, ATPlite luminescence, 48 h, control line for the selectivity index; series mostly up to 57.5 µM. Summed up: as §2
Test [19] deals with HEK293T. The experiment in a line: qHTS assay to identify novel small-molecules to repurpose for Merkel cell carcinoma treatment (AID 1296009). Further: nearly all actives have a fitted effect of over 60% in size. The note with it: MCC and control cell lines, CellTiter-Glo viability, 72 h; at 44.8 µM (top of the series). Summed up:
as §1

Test [20] has as its system CAOV3. The test can be described thus: Primary qHTS to identify gynecologic anti-cancer compounds using libraries of approved drugs and bioactive compounds (AID 1345084). Further: nearly all actives have a fitted effect of over 55% in size. Further: potency means the concentration at half of the fitted maximal effect. To be noted: Gynecologic cancer cell panel viability, ATPlite luminescence, 48 h; series mostly up to 57.5 µM. The procedure, abridged:
as §2

Setting [21] is: at 44.8 µM (top of the series) unless noted.

Results filed as inconclusive are left out. Some structures have more than one record in an assay (separate samples or runs), and their calls can disagree. A number with no mark means an inactive call. Active and inactive are the calls of the source. The call rests on the fitted dose curve; in most records, active means well fitted curve in the direction sought with a large enough effect; inconclusive means small, poorly fitted or top-dose-only effect, or another doubt; inactive means no such curve, though single readings can be large; an effect the other way counts as inactive or inconclusive.
On the % scale 0 is the no-effect control and ±100 the full control effect.

For the compound `COc1cccc2cc(-c3nc(C4CCC(C(=O)O)CC4)n4ncnc(N)c34)[nH]c12` (configuration not stated), the Potency in test [1] was 7.31 µM (active); in test [6] it was 7.94 µM (active); in test [7], 7.08 µM (active); in test [10], 7.94 µM (active); in [11], 3.16 µM (active); in test [12], 11.2 µM (active). For the same compound, the max response in test [1] was -35.2%. In addition, the Potency result in [2], in [3], in [4], in test [5], in test [8] and in test [9] was “inactive” throughout.
Consider `COc1ccc(CCN2CCN(CCCc3ccccc3)CC2)cc1OC`, for which the max response in test [1] is 1.46%. Further, the compound was called inactive in [1], in [13] (setting [21]) and in test [14] (setting [21]). The Potency result in test [2], in [4], in test [5], in [15], in [16] and in test [6] was “inactive” throughout. Also, the Potency entry in test [17], in [7], in test [8], in test [18], in test [9] and in test [10] was “inactive” throughout. Further, the Potency entry in test [11] and in [12] was “inactive” in each case.
As for `C[C@@H]1CN(Cc2ccc(F)cc2)[C@@H](C)CN1C(=O)c1cc2c(C(=O)C(=O)N(C)C)cn(C)c2cc1Cl`, the max response in [1] is 1.1%. Also, the outcome in [1], in [13] (setting [21]) and in test [14] (setting [21]) was inactive. Further, the Potency result in [2], in test [3], in test [4], in [5], in test [15] and in test [6] was “inactive” in each case. Moreover, the Potency entry in test [17], in [7], in test [8], in [18], in test [9] and in test [10] was “inactive” in each case. In addition, the Potency entry in test [11] and in test [12] was “inactive” each time.
For `N=c1nc(N2CCCCC2)cc(N)n1O`, the max response in [1] was 3.13%. Also, the result in test [1], in [13] (setting [21]), in [19] and in [14] (setting [21]) was inactive. The Potency result in test [2], in test [3], in test [4], in [5], in test [15] and in [16] was “inactive” throughout. Further, the Potency result in test [6], in [20], in [7], in test [8], in test [18] and in test [9] was “inactive” in each case. Also, the Potency result in test [10], in [11] and in test [12] was “inactive” in each case.
With `CCN(CC)CCCC(C)Nc1ccnc2cc(Cl)ccc12` (configuration not stated), the max response in test [1] is -0.66%. For the same compound, the outcome in test [1], in test [13] (at 9.27 µM (top of the series)), in [13] (at 17.4 µM (top of the series)), in test [13] (at 44.8 µM (top of the series)), in test [19] and in test [14] (at 9.27 µM (top of the series)) was inactive. Also, the call in test [14] (at 44.8 µM (top of the series)) was inactive. Moreover, the Potency result in test [2], in test [3], in test [4], in test [15], in test [16] and in test [6] was “inactive” each time. Further, the Potency result in test [7], in test [8], in [18], in [9], in test [11] and in [12] was “inactive” in each case. In addition, the activity change, negative = cytotoxicity in test [17] was -9.21% [at 11.6 µM]. Also, in test [10], the Potency is 5.62 µM (active).
Regarding `Cc1ccnc(NS(=O)(=O)c2ccc(NC(=O)Nc3ccc(S(=O)(=O)Nc4nccc(C)n4)cc3)cc2)n1`, the Potency in [1] was 2.09 µM (active). Further, the max response in test [1] is -7.88%. In addition, the Potency result in [2], in [4], in [5], in [15], in [16] and in test [6] was “inactive” in each case. For the same compound, the Potency result in test [17], in [7], in [8], in test [18], in test [9] and in [10] was “inactive” throughout. In addition, the Potency result in test [11] and in [12] was “inactive” throughout.
